Source: PubChem BioAssay
Measles CPE – protection of cells from measles virus; Measles virus-infected cells, CPE protection, absorbance; protection (pct of control), % at 4 µM; 140,000 tested, 1.5% active; in the data active = protection mostly above about 24%, no sharp cut-off; inactive = mostly below about 26%
CYP2C9 act – increases human cytochrome P450 2C9 activity | recombinant CYP2C9, luciferin-H conversion, luminescence; hits give high values; factor 1 = untreated enzyme, 0 = blocked | 96,000 tested, 1.4% active | P11712 | AID 1024 | activation factor at 5 µM;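 active = activation factor of 2 or more for CYP2C9 at a 5 µM dose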;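 note: 0 = sulfaphenazole-blocked wells and 1 = vehicle-only wells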
Target sequence (P11712 whole entry, looked up): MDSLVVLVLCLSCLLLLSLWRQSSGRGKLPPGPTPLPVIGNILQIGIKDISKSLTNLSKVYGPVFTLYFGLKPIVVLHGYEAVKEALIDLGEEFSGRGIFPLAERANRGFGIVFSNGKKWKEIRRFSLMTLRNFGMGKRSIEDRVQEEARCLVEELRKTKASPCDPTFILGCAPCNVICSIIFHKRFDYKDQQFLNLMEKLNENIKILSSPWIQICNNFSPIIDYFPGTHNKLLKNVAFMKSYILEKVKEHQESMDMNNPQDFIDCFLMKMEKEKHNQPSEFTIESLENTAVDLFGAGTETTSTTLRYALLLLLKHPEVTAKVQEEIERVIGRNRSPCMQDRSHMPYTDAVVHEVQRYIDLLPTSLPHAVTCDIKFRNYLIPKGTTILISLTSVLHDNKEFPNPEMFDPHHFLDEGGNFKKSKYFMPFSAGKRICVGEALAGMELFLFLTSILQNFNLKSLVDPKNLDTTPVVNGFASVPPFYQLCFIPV
CYP2C19 inh – inhibitors of human CYP2C19; P33261; CYP2C19 Supersomes, luciferin-H EGE luminescence, 30 min; inhibition, % at 5 µM; 96,000 tested, 21% active; AID 778;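 active = CYP2C19 inhibition above a set limit at 5 µM in the primary screen, cut at about 50% in these data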;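 note: plate controls were negative control wells for no effect and 2.5 mM tranylcypromine positive control for full effect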
CYP2C19 activ – activators of human cytochrome P450 2C19; AID 1025; 96,000 tested, under 10 active; recombinant CYP2C19, luciferin-H EGE luminescence; hits give high values; 0 = fully inhibited enzyme, 1 = untreated enzyme; activation factor at 5 µM;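 active = activation factor of at least 2 at 5 µM in the primary screen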;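 note: 0 = wells with 2.5 mM tranylcypromine and 1 = vehicle-only wells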
CYP2C9 inhib – human CYP2C9 inhibition. inhibition, % at 5 µM. AID 777. 96,000 tested, 20% active. CYP2C9 Supersomes, luciferin-H conversion, luminescence. P11712;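 active = blocking of liver enzyme CYP2C9 beyond about 50% at 5 µM, limit read from the data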
Active calls of the source: *; x = not tested or not shown. In the library only some 22% were active in any assay of this set; here they are far more common.

SMILES	Measles CPE	CYP2C9 act	CYP2C19 inh	CYP2C19 activ	CYP2C9 inhib
Cn1c(CNC(=O)Cc2ccc3c(c2)OCO3)nnc1SCc1ccccc1	6.2	1.2	20.7	0.8	-16.0
COc1ccc(N=C2SC(CC(=O)Nc3ccccc3)C(=O)N2CC2CCCO2)cc1 (centres undefined)	6.0	0.3	46.9	0.5	73.4*
O=C(C1CCN(S(=O)(=O)c2cccs2)CC1)N1CCN(c2ccccc2)CC1	3.1	1	-6.5	1.1	2.9
CCCC(=O)n1nc(-c2ccco2)nc1SCc1ccccc1	14.7	1.1	5.1	0.9	-7.7
CCOC(=O)CSc1nc2ccccc2c(=O)n1CCCCCC(=O)NCc1ccco1	3.8	0	59.7*	0.4	96.8*
COc1ccc(C(=O)C(CO)Oc2ccccc2OC)cc1OC (centres undefined)	4.6	1.1	30.1	0.7	-10.2
COc1ccc(Cc2nnc(NC(=O)CSc3ccccc3)s2)cc1	21.2	0.8	-0.9	1	17.3
CCc1nccn1S(=O)(=O)c1cc(Br)ccc1OC	1.1	1.1	96.8*	0	-14.4
COc1ccc(OC)c(S(=O)(=O)N2CCC(C(=O)NC(C)c3ccccc3)CC2)c1 (centres undefined)	2.7	2.9*	39.4	0.6	-192.3
CCOC(=O)CSCC(=O)Nc1ccc(S(=O)(=O)N2CCCCC2)cc1	12.0	0.1	76.9*	0.2	88.0*
CC(CCc1ccccc1)NC(=O)C(Cc1ccccc1)NS(=O)(=O)c1cccs1 (centres undefined)	14.6	0.2	75.8*	0.2	79.4*
Cc1ccc(-c2nnc(-c3ccncc3)n2-c2ccc(C)cc2)cc1	10.1	0.8	38.5	0.6	20.0
CC/C(=N\NC(=S)Nc1cc(C)ccc1C)c1ccc(OC(F)F)cc1	13.9	x	x	x	x
Cc1ccc(NC(=O)CSc2nc3ccccc3c3nc(CCc4c(C)n[nH]c4C)nn23)cc1F	4.5	0.4	-1.7	1	56.1*
COc1ccc(N2CC(C(=O)OCC(=O)NCc3ccccc3)CC2=O)cc1 (centres undefined)	3.9	0.9	-5.7	1.1	13.0
CN(C1CCCCC1)S(=O)(=O)c1ccc(NC(=O)c2ccc(Br)o2)cc1	13.8	0	93.7*	0.1	98.4*
CCOC(=O)N1CCN(c2cc(=O)n(-c3ccc(Br)cc3)c(=O)[nH]2)CC1	10.8	0.9	-3.4	1	10.1
CC1=CC(C)(C)N(C(=O)CSc2ncn[nH]2)c2ccccc21	13.9	0.9	47.5	0.5	8.1
CCCNS(=O)(=O)c1ccc(CCC(=O)NCC2CCCO2)cc1 (centres undefined)	6.8	x	x	x	x
Cc1ccc(-c2nnc(N3CCN(C(=O)c4ccco4)CC3)c3ccccc23)cc1	1.0	0.2	68.3*	0.3	75.9*
CN(C)c1ccc2c(c1)OC(N)=C(C#N)C2c1cccc(F)c1 (centres undefined)	1.5	0.2	92.4*	0.1	80.5*
C=CCOC(=O)CCC(=O)Nc1cc(OC)nc(OC)n1	6.0	0.8	41.2	0.6	22.4
Cc1c(C(=O)NC(C)c2ccncc2)oc2ccccc12 (centres undefined)	33.0	0.2	82.4*	0.2	83.1*
COc1ccc(OC)c(C(C)NC=O)c1 (centres undefined)	4.8	1.1	-4.3	1	-9.1
COc1cccc(-c2cc(C(=O)NCCc3ccccc3)no2)c1	-1.3	0.8	11.9	0.9	20.3
SMILES	Measles CPE	CYP2C9 act	CYP2C19 inh	CYP2C19 activ	CYP2C9 inhib
Cc1cnc(C(=O)Nc2ccccc2-c2nnn(CC(=O)NC3CCCC3)n2)cn1	7.2	0.8	-13.3	1.1	24.7
O=C(c1cc2nc(-c3cccs3)cc(C(F)(F)Cl)n2n1)N1CCCc2ccccc21	16.1	0.1	32.0	0.7	89.3*
N#CC1=C(N)Oc2cc(O)ccc2C1c1cccs1 (centres undefined)	5.3	0.3	75.9*	0.2	74.3*
C/C(=N\Nc1nc(-c2ccccc2)cs1)c1cccs1	12.0	x	x	x	x
O=C(c1ccccc1)c1nnc(-c2ccncc2)o1	2.0	0.8	70.6*	0.3	18.8
Clc1ccc(-n2nnnc2SCc2c(-c3ccccc3)nc3sccn23)cc1	7.5	0.1	24.9	0.8	89.0*
CS(=O)(=O)N(CC(=O)NC1CC2CCC1C2)c1cccc(C(F)(F)F)c1 (centres undefined)	5.6	0.8	43.0	0.6	22.4
c1ccc(-n2nnnc2-n2cnc3ccccc32)cc1	5.8	0.6	82.2*	0.2	43.8
CCOC(=O)N1CCC(NC(=O)c2cc3c(C)nc4ccccc4c3o2)CC1	10.3	0.4	39.6	0.6	61.4*
COc1ccc(CNC(=O)c2ccc3c(c2)N(C)C(=O)CS3=O)cc1 (centres undefined)	9.4	0.4	-3.3	1	63.6*
CSc1ccc(S(=O)(=O)N2CCN(Cc3ccc4c(c3)OCO4)CC2)cc1	12.4	0.6	26.1	0.7	42.1
Cc1cc(NC(=O)c2noc3c2CCc2ccccc2-3)no1	4.5	1	1.0	1	-3.5
CCOc1cc(C2/C(=C(\O)c3cc(C)ccc3C)C(=O)C(=O)N2CCN(C)C)ccc1O (centres undefined)	21.1	1	-13.8	1.1	-4.6
CCc1cc(/C(Cc2csc(C)n2)=N/O)c(O)cc1O	5.0	0.7	55.6*	0.4	31.1
CC(=O)Nc1ccc(S(=O)(=O)Nc2nc(CN3CCOCC3)nc3sc4c(c23)CCCC4)cc1	5.3	0.5	-10.9	1.1	53.2*
Cc1cccc(NC(=O)NCCN2C(=O)C3C4C=CC(C4)C3C2=O)c1 (centres undefined)	6.2	0.9	79.6*	0.2	6.3
CCc1nnc(NC(=O)CSc2nnc(-c3ccccc3OC)n2-c2ccc(C)cc2)s1	7.8	0.3	77.4*	0.2	71.6*
CCOC(=O)/C(=N/Nc1ccc(Cl)cc1)S(=O)(=O)c1ccc(Cl)cc1	8.8	0.9	8.3	0.9	8.7
Cc1cccc(C)c1Nc1nnc(SCc2nc3ccccc3s2)s1	19.1	x	x	x	x
Cc1cccc(-c2noc(CN(C(=O)c3ccc(Br)o3)C(C)C)n2)c1	19.1	0.4	45.5	0.5	56.1*
O=C(COC(=O)c1ccccc1)Nc1ccccc1N1CCOCC1	19.7	x	x	x	x
Cc1ccc(CNc2ccc(S(=O)(=O)N3CCOCC3)cc2[N+](=O)[O-])cc1	5.5	x	x	x	x
Cc1ccc(NC(=O)N(Cc2cccnc2)Cc2ccco2)cc1C	9.4	0.2	96.0*	0	78.4*
Cc1cc(C)c(NC(=O)/C(=C/c2ccco2)c2ccccc2)c(C)c1	11.2	0.3	76.8*	0.2	67.9*
O=[N+]([O-])c1cnccc1Nc1ccccc1	5.8	0.1	97.6*	0	92.1*
CS(=O)(=O)N(CC(=O)Nc1ccccc1C(=O)NCc1ccccc1)c1ccc2c(c1)OCCO2	4.1	0.1	36.1	0.6	94.1*
